T cruzi growth-1: T. cruzi intracellular proliferation inhibitors, primary screen, cell-based, beta-gal Tulahuen parasites, NIH3T3 host, luminescence; 77,000 compounds, 5.9% hits; inhibition, % at 8.34 µM; T. cruzi beta-gal in NIH3T3, GalScreen luminescence, 90 h; AID 624255, 2012;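 active means mean inhibition above about 93%, with at least 55% of replicates each passing it, limit read from the data, passing the limit was not always enough; inconclusive means only one of those two conditions holds; inactive means neither condition holds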
Pf Dd2 inh: P. falciparum Dd2 growth inhibitors, primary screen, SYBR Green fluorescence, single dose replicates; 72 h; hits give low values; activity change, % at 10 µM; 94,000 compounds, 2.3% hits; AID 1159554, 2015; in the data active means activity change below about -80%; inconclusive means no clear call, values can overlap the other calls
C diff growth: C. difficile growth inhibitors, primary screen, HTS; growth activity, negative = inhibition, % at 16 µg/mL (by protocol); 86,000 compounds, 0.25% hits; Clostridium difficile clinical isolate growth, OD600, 24 h; hits give low values;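 active means mean growth activity at or below -80% and every replicate also at or below -80%; inconclusive means mean at or below -80% but some replicate above -80%; inactive means mean growth activity above -80%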;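 further: 0% = DMSO wells and -100% = levofloxacin 16 µg/mL wells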
T cruzi growth-2: T. cruzi intracellular proliferation inhibitors, confirmation, cell-based, NIH3T3 host, beta-gal parasite, luminescence, cherry-pick; 5,600 compounds, 72% hits; T. cruzi beta-gal in NIH3T3, GalScreen luminescence, 90 h; shares compounds with T cruzi growth-1; AID 651739, 2012; inhibition, % at 8.35 µM;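 active means mean replicate inhibition above about 95% and at least 55% of replicates individually reaching it, limit read from the data; inconclusive means only one of the two criteria is met; inactive means neither criterion is met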
T cruzi growth-3: inhibitors of intracellular T. cruzi replication, confirmation, NIH3T3 host cells, beta-gal parasites, cherry-pick, set 2. AID 651740, 2012. shares compounds with T cruzi growth-1. inhibition, % at 2.09 µM. T. cruzi beta-gal in NIH3T3, GalScreen luminescence, 90 h. 5,600 compounds, 21% hits;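 active means mean inhibition above about 95%, with at least 55% of replicates also reaching it, limit read from the data; inconclusive means meets just one of the two conditions; inactive means meets neither condition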;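 further: plate controls were neutral control median for no effect and positive control median for full effect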
NIH3T3 tox: cytotoxicity in mouse NIH/3T3 fibroblasts, confirmation, cytotoxicity control for T. cruzi proliferation inhibitor project, cell-based, cherry-pick, single point. shares compounds with T cruzi growth-1. NIH/3T3 viability, CellTiter-Glo ATP luminescence, 90 h. cytotoxicity (signal decrease), % at 8.35 µM. 5,600 compounds, 14% hits. AID 651742, 2012;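 active means mean signal decrease across replicates above about 35% based on untreated-well scatter, with enough replicates individually passing, limit read from the data; inconclusive means no rule stated though some were filed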;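 further: 0% = median of neutral control wells and 100% = median of positive control wells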
3T3 cytotox 2: NIH/3T3 fibroblast cytotoxicity, confirmation, cytotoxicity control, cell-based, cherry-pick, single point, set 2; 5,600 compounds, 56% hits; shares compounds with T cruzi growth-1; inhibition, % at 24.9 µM; AID 651744, 2012; NIH/3T3 viability, CellTiter-Glo ATP luminescence, 90 h;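 active means mean loss of cell viability signal at or above a set limit, and enough replicates individually reaching it; inconclusive means meets only the mean limit or only the replicate share; inactive means meets neither condition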;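 further: 0% = median of neutral control wells and 100% = median of positive control wells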
Starred values were filed as active, the others as inactive; ? = inconclusive; / = no result given; ! = not confirmed by another sample. This is a sample that favours compounds with a hit; in the whole collection about 6.7% have one here.

SMILES	T cruzi growth-1	Pf Dd2 inh	C diff growth	T cruzi growth-2	T cruzi growth-3	NIH3T3 tox	3T3 cytotox 2
COc1ccccc1NC(=O)N1CCCCN2[C@H](C1)[C@@H](c1ccc(-c3cccc(C#N)c3)cc1)[C@@H]2CO	42.8	-26.6	6.2	/	/	/	/
O=C(c1cccc(F)c1)N1CCCCN2[C@H](C1)[C@H](c1ccc(-c3ccc(F)cc3)cc1)[C@@H]2CO	82.6	21.0	26.6	/	/	/	/
Cc1cccc(-c2ccc([C@H]3[C@@H](CO)N4CCCCN(C(=O)c5cccnc5)C[C@@H]34)cc2)c1	?	26.2	-9.8	107.7*	41.8	35.8*	22.3
O=C(C[C@@H]1CC[C@H]2[C@@H](COC[C@@H](O)CN2S(=O)(=O)c2cccc(Cl)c2)O1)Nc1ccccc1	-4.2	15.4	12.1	/	/	/	/
Cc1ccc(S(=O)(=O)N(C)C[C@@H]2OCCCC[C@@H](C)Oc3ccc(NC(=O)Nc4ccccc4)cc3C(=O)N([C@H](C)CO)C[C@H]2C)cc1	109.0*	-84.8*	16.6	109.3*	108.2*	7.0	24.0
CC(C)C#Cc1ccc2c(c1)O[C@@H](CN(C)Cc1ccccn1)[C@H](C)CN([C@H](C)CO)S2(=O)=O	75.5	-43.7	13.8	/	/	/	/
C[C@@H]1CN([C@H](C)CO)S(=O)(=O)c2ccc(C#Cc3cccc(F)c3)cc2O[C@H]1CN(C)S(=O)(=O)c1cn(C)cn1	-11.5	-69.1	-3.2	/	/	/	/
C[C@H](O)C#Cc1ccc([C@@H]2[C@@H](CO)N3CCCCN(S(=O)(=O)c4ccccc4)C[C@H]23)cc1	110.6*	-37.9	-8.0	60.8	-17.6	15.9	8.4
C[C@H](CO)N1C[C@H](C)[C@H](CN(C)Cc2cccnc2)Oc2cc(Br)ccc2S1(=O)=O	/	0.5	3.4	/	/	/	/
CO[C@@H]1CC[C@H]2CCOc3ccc(C#N)cc3C(=O)N(C)C[C@@H](C)C(=O)N(C)C[C@@H]1O2	10.6	/	3.7	/	/	/	/
C[C@H](O)C#Cc1ccc2c(c1)O[C@@H](CN(C)Cc1ccc(-c3ccccc3)cc1)[C@H](C)CN([C@H](C)CO)S2(=O)=O	60.0	-71.8	0.7	/	/	/	/
O=C(Nc1ccccc1F)N1CCCCN2[C@H](C1)[C@@H](c1ccc(C#Cc3cccnc3)cc1)[C@@H]2CO	103.9*	-14.4	3.2	105.8*	39.4	26.0	65.5*
C[C@H]1CN([C@@H](C)CO)S(=O)(=O)c2ccc(-c3cccc(C#N)c3)cc2O[C@H]1CN(C)C(=O)Nc1ccccc1F	116.6*	-68.7	0.9	103.2*	88.6	37.3*	63.9*
C[C@@H]1CN([C@@H](C)CO)S(=O)(=O)c2ccc(C3=CCCC3)cc2O[C@@H]1CN(C)Cc1ccccc1	107.5*	8.9	1.3	?	68.4	32.6	105.6*
Cc1ccc(S(=O)(=O)Nc2ccc3c(c2)C(=O)N([C@H](C)CO)C[C@@H](C)[C@H](CN(C)S(=O)(=O)c2ccccc2)OCCCC[C@@H](C)O3)cc1	107.0*	-57.9	-0.5	105.8*	87.8	22.0	-3.0
COc1ccccc1S(=O)(=O)N[C@H]1CC[C@H](CCn2cc(C3CCCC3)nn2)O[C@H]1CO	/	-4.6	-1.9	/	/	/	/
Cc1cccc(S(=O)(=O)N2CCCCN3[C@H](CO)[C@H](c4ccc(C#C[C@H](C)O)cc4)[C@H]3C2)c1	105.8*	-47.4	5.9	?	36.1	33.4	41.0*
CCCC(=O)N1CC2(CCN(C(=O)NC(C)C)CC2)c2c(n(C)c3cc(OC)ccc23)[C@@H]1CO	/	28.9	/	/	/	/	/
Cc1ccc(S(=O)(=O)N(C)C[C@@H]2OCCCC[C@@H](C)Oc3ccc(NC(=O)c4ccccc4)cc3C(=O)N([C@@H](C)CO)C[C@@H]2C)cc1	59.3	-79.9	/	/	/	/	/
COc1ccccc1NC(=O)N1CCCCN2[C@H](CO)[C@@H](c3ccc(C#Cc4ccccc4)cc3)[C@@H]2C1	49.5	-24.0	0.5	/	/	/	/
COc1ccc(C#Cc2ccc([C@H]3[C@H](CO)N4CCCCN(S(=O)(=O)c5ccccc5)C[C@@H]34)cc2)cc1	53.7	-63.5	63.7	/	/	/	/
C[C@@H]1CCCCO[C@H](CN(C)S(C)(=O)=O)[C@H](C)CN([C@@H](C)CO)C(=O)c2cc(NS(C)(=O)=O)ccc2O1	7.2	27.8	0.2	/	/	/	/
Cc1ccc(S(=O)(=O)N(C)C[C@H]2Oc3ccc(NS(=O)(=O)c4ccc(Cl)cc4)cc3C(=O)N([C@H](C)CO)C[C@H]2C)cc1	99.8*	11.2	-2.9	96.4*	13.3	27.7	36.0*
CN1C(=O)c2cc(NC(=O)c3cccc(F)c3)ccc2OC[C@H]2O[C@@H](CC(=O)NCC3CCCCC3)CC[C@H]21	88.1	/	-0.5	/	/	/	/
C[C@@H]1CCCCO[C@@H](CN(C)S(=O)(=O)c2ccccc2)[C@H](C)CN([C@@H](C)CO)C(=O)c2cc(NS(=O)(=O)c3ccccc3)ccc2O1	47.8	0.3	/	/	/	/	/
SMILES	T cruzi growth-1	Pf Dd2 inh	C diff growth	T cruzi growth-2	T cruzi growth-3	NIH3T3 tox	3T3 cytotox 2
C[C@@H]1CN([C@H](C)CO)C(=O)c2cc(NC(=O)Cc3ccccc3)ccc2O[C@@H]1CN(C)Cc1ccc(-c2ccccc2)cc1	113.5*	-5.3	-1.4	113.1*	83.2	18.6	77.8*
COCC#Cc1ccc2c(c1)O[C@@H](CN(C)S(=O)(=O)c1ccc(F)cc1)[C@@H](C)CN([C@@H](C)CO)S2(=O)=O	84.4	-44.0	7.9	/	/	/	/
C[C@@H]1CCCCO[C@H](CN(C)C(=O)Nc2cccc3ccccc23)[C@@H](C)CN([C@H](C)CO)C(=O)c2cc(NC(=O)Nc3ccc(F)cc3)ccc2O1	69.0	-34.3	-2.6	/	/	/	/
CCCNC(=O)N1CC2(C1)[C@H](c1ccccc1)[C@H](CO)N2C(=O)c1ccncc1	/	24.8	-1.0	/	/	/	/
CN(C)C(=O)c1ccc(-c2ccc3c(c2)[C@H]2[C@H](CCN2C(=O)Cc2ccccn2)[C@@H](CO)N3C)cc1	?	-37.7	-6.4	106.1*	46.5	-4.6	-8.0
C[C@H](CO)N1C[C@H](C)[C@@H](CN(C)C(=O)Nc2cc(F)ccc2F)Oc2cc(/C=C/c3ccccc3)ccc2S1(=O)=O	/	-66.3	5.9	/	/	/	/
CN1c2ccc(-c3ccc(F)cc3)cc2[C@@H]2[C@@H](CCN2C(=O)Cc2ccccn2)[C@H]1CO	10.1	-27.7	-10.4	/	/	/	/
